Data from PubChem BioAssay (NCI).
About 83,000 compounds went through this panel and 20% of them were active in at least one assay; those are over-represented in the sample as a whole.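 A percent growth of 40 corresponds to 60% growth inhibition; 0 means no net growth; -100 means all cells died. Active threshold: below 10.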

Columns and labels:
Assay in all cases: NCI-60 one-dose screen, 48 h (100 = growth as untreated, 0 = no growth, -100 = all killed)
Settings in all cases: 10 µM
NCI-H23 lung = tested on: NCI-H23 lung
NCI-H322M lung = tested on: NCI-H322M lung
HOP-62 NSCLC = tested on: HOP-62 NSCLC
NCI-H460 lung = tested on: NCI-H460 lung
HOP-92 NSCLC = tested on: HOP-92 NSCLC
NCI-H522 lung = tested on: NCI-H522 lung
A549/ATCC NSCLC = tested on: A549/ATCC NSCLC
786-0 renal = tested on: 786-0 renal
COLO 205 colon = tested on: COLO 205 colon

Measured: growth

O=C(CC(=O)c1ccccc1O)c1ccccc1
inactive: NCI-H23 lung 80.8% | NCI-H322M lung 103% | HOP-62 NSCLC 77.2% | NCI-H460 lung 88.8% | HOP-92 NSCLC 100% | NCI-H522 lung 83.1% | A549/ATCC NSCLC 89.8% | 786-0 renal 89.5% | COLO 205 colon 101%

CCn1c(=O)n(C)c2c(=O)n(C)c(=O)n(C)c21
inactive: NCI-H23 lung 98.9% | NCI-H322M lung 105% | HOP-62 NSCLC 97.2% | NCI-H460 lung 112% | HOP-92 NSCLC 102% | NCI-H522 lung 96.1% | A549/ATCC NSCLC 101% | 786-0 renal 109% | COLO 205 colon 101%

CCCCOC(=O)c1ccc(C(C)C)cc1
inactive: NCI-H23 lung 98.2% | NCI-H322M lung 96.3% | HOP-62 NSCLC 85.4% | NCI-H460 lung 109% | HOP-92 NSCLC 88.2% | NCI-H522 lung 83.1% | A549/ATCC NSCLC 77% | 786-0 renal 95.4% | COLO 205 colon 110%

COCCOC(=O)c1ccc(C(C)C)cc1
inactive: NCI-H23 lung 102% | NCI-H322M lung 98.2% | HOP-62 NSCLC 80.3% | NCI-H460 lung 108% | HOP-92 NSCLC 81.8% | NCI-H522 lung 79.7% | A549/ATCC NSCLC 79.5% | 786-0 renal 93.8% | COLO 205 colon 104%

Cc1ccc(S(=O)(=O)O)c(C)c1
inactive: NCI-H23 lung 105% | NCI-H322M lung 96.7% | HOP-62 NSCLC 94.5% | NCI-H460 lung 103% | HOP-92 NSCLC 92.4% | NCI-H522 lung 90.2% | A549/ATCC NSCLC 104% | 786-0 renal 103% | COLO 205 colon 104%

COc1cc2nn(-c3ccccc3N)nc2cc1OC
inactive: NCI-H23 lung 94.3% | NCI-H322M lung 97.1% | HOP-62 NSCLC 103% | NCI-H460 lung 102% | HOP-92 NSCLC 85.8% | NCI-H522 lung 100% | A549/ATCC NSCLC 95.1% | 786-0 renal 95.7% | COLO 205 colon 119%

CC(=O)OCC(=O)[C@@]1(O)CC[C@H]2[C@@H]3CC[C@@H]4C[C@H](O)CC[C@]4(C)[C@H]3C(=O)C[C@@]21C
inactive: NCI-H23 lung 103% | NCI-H322M lung 131% | HOP-62 NSCLC 105% | NCI-H460 lung 108% | HOP-92 NSCLC 93.4% | NCI-H522 lung 90.4% | A549/ATCC NSCLC 101% | 786-0 renal 105% | COLO 205 colon 105%

O=S(=O)(Cc1ccccc1)c1ccccc1
inactive: NCI-H23 lung 105% | NCI-H322M lung 118% | HOP-62 NSCLC 104% | NCI-H460 lung 112% | HOP-92 NSCLC 105% | NCI-H522 lung 104% | A549/ATCC NSCLC 98.6% | 786-0 renal 101% | COLO 205 colon 112%

OCC(O)C(O)C(O)C(O)/C=N/O (configuration not stated)
inactive: NCI-H23 lung 101% | NCI-H322M lung 103% | HOP-62 NSCLC 83.5% | NCI-H460 lung 99.8% | HOP-92 NSCLC 74.8% | NCI-H522 lung 94.9% | A549/ATCC NSCLC 60.9% | 786-0 renal 96.8% | COLO 205 colon 112%

O=C(O)CCCC(=O)O
inactive: NCI-H23 lung 95.3% | NCI-H322M lung 98.9% | HOP-62 NSCLC 97.7% | NCI-H460 lung 101% | HOP-92 NSCLC 72.6% | NCI-H522 lung 99.7% | A549/ATCC NSCLC 97.9% | 786-0 renal 106% | COLO 205 colon 97.1%

COc1cc(OC)c2ccc(=O)oc2c1
inactive: NCI-H23 lung 101% | NCI-H322M lung 107% | HOP-62 NSCLC 101% | NCI-H460 lung 104% | HOP-92 NSCLC 98.3% | NCI-H522 lung 116% | A549/ATCC NSCLC 97% | 786-0 renal 105% | COLO 205 colon 107%

O=C1c2ccccc2C(=O)N1OCc1ccccc1
inactive: NCI-H23 lung 111% | NCI-H322M lung 93.4% | HOP-62 NSCLC 95.4% | NCI-H460 lung 113% | NCI-H522 lung 96.5% | A549/ATCC NSCLC 122% | 786-0 renal 99.5% | COLO 205 colon 108%

CCCCC(O)c1ccccc1 (configuration not stated)
inactive: NCI-H23 lung 96.5% | NCI-H322M lung 101% | HOP-62 NSCLC 110% | NCI-H460 lung 105% | NCI-H522 lung 108% | A549/ATCC NSCLC 100% | 786-0 renal 104% | COLO 205 colon 105%

O=[N+]([O-])c1ccc(Cl)c(S(=O)(=O)O)c1
inactive: NCI-H23 lung 103% | NCI-H322M lung 136% | HOP-62 NSCLC 103% | NCI-H460 lung 108% | A549/ATCC NSCLC 102% | 786-0 renal 110%

C=CCCCCCCCCCOC(C)=O
inactive: NCI-H23 lung 100% | NCI-H322M lung 102% | NCI-H460 lung 109% | HOP-92 NSCLC 90.2% | NCI-H522 lung 102% | 786-0 renal 108%
